Screening data as filed in PubChem.
Pf apPOL inh = Pf-apPOL inhibitors, biochemical, fluorescence. Plasmodium falciparum apicoplast DNA polymerase (apPOL). Recombinant Pf-apPOL, molecular beacon fluorescence, 1.5 h. inhibition, % at 10 µM. 0.25% of 210,000 active. AID 1794808, 2022
mHTT CaM bind = mutant huntingtin-calmodulin interaction inhibitors – biochemical, AlphaScreen, primary screen; P42858; AlphaScreen His-mHTT/GST-CaM binding, luminescence; inhibition, % at 15 µM; 3.6% of 190,000 active; AID 1671202, 2021;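 further: 0% = both proteins with DMSO and 100% = one protein alone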
Starred values were filed as active, the others as inactive; . = not tested or not shown; + = active, no number; ! = a repeat was not active. In the library only some 3.5% were active in any assay of this set; here they are far more common. No stated cut-off is given here; in the data, active means inhibition above about 50%; inactive means the rest.

SMILES | Pf apPOL inh | mHTT CaM bind
COc1ccc(C(NC(=O)CCc2ccccc2)c2ccc3cccnc3c2O)cc1 (stereo unspecified) | 10 | 100*
COc1ccc(C2NC(=O)NC(C)=C2C(=O)Nc2ccc(F)c(F)c2)cc1OC (stereo unspecified) | 65*! | -1
O=C(Nc1ccc(Cl)cn1)c1cc(-c2ccccc2)nc2ccccc12 | 4 | -11
Cc1nc(Nc2ccc(F)c(Cl)c2)c2cc(C)sc2n1 | -4 | -11
Cc1ccnc(N2CCCC(C(=O)N3CC=C(c4ccccc4)CC3)C2)n1 (stereo unspecified) | -5 | 68*
COc1cccc(C2=CC(c3cccc(OC)c3)n3nnnc3N2)c1 (stereo unspecified) | -2 | -12
CC(C)(C)NCC(O)COc1ccc(C23CC4CC(CC(C4)C2)C3)cc1 (stereo unspecified) | 0 | 100*
COC(=O)C1CN(Cc2ccc(F)cc2)CCS(=O)(=O)N1Cc1ccc(C)cc1 (stereo unspecified) | -2 | 50*
COc1ccc(C(C(=O)Nc2ccc3c(c2)OCO3)N(C)C(=O)Cc2c[nH]c3ccccc23)cc1 (stereo unspecified) | -11 | 75*
CCCCN(C)CCNC(=O)C1CCCN(c2ncnc3c2nc2n3CCCCC2)C1 (stereo unspecified) | 1 | -4
Cc1nc(C)c(Cc2ccc(Cl)cc2)c(N2CCN(C(=O)C3CCC3)CC2)n1 | 3 | 93*
COc1ccccc1C(NC(=O)C(C)C)c1cc(Cl)c2cccnc2c1O (stereo unspecified) | -8 | 48
Cc1ccc(S(=O)(=O)N=C(CNC(C)C)N2CCOCC2)cc1 | 0 | -2
COC(=O)c1ccc(NC(=O)c2nnn(Cc3cccc(Br)c3)c2N)cc1 | -2 | 3
O=c1/c(=C/c2ccccc2O)sc2n1CN(c1ccc(Cl)cc1)CN=2 | 51* | 13
O=[N+]([O-])c1ccccc1-c1ccc(/C=C/c2ccncc2)o1 | 6 | 69*
O=C(NC1CCN(c2ccc(F)cc2)C1=O)c1ccc(F)c(Cl)c1 (stereo unspecified) | -5 | 0
COc1ccc(CCNC2CC(=O)N(c3ccccc3F)C2=O)cc1 (stereo unspecified) | -1 | 8
Cc1c(Cl)cccc1NC(=O)C(=O)NCc1ccsc1 | -4 | -14
COC(CNC(=O)c1ccc(N2CCN(c3ccccn3)CC2)c([N+](=O)[O-])c1)OC | 2 | 9
Cc1nc2ccccn2c1-c1csc(N)n1 | . | -1
O=C(CSc1nnc(NC(=O)Nc2ccc(F)cc2)s1)Nc1cccc([N+](=O)[O-])c1 | -6 | 18
NC(=O)c1cc(S(=O)(=O)N2CCC(CN3CCc4ccccc4C3)CC2)cs1 | -1 | 3
Cn1cccc1/C=N/Nc1ccc(F)cc1 | . | +
O=C(Nc1nc2n(n1)C(c1ccccc1)C=C(c1ccccc1)N2)c1ccccc1 (stereo unspecified) | 0 | 59*
SMILES | Pf apPOL inh | mHTT CaM bind
COc1ccccc1CC(=O)Nc1cc(C)ccn1 | -1 | -2
Cn1cccc(C(=O)N2CCC(CNS(=O)(=O)c3c(F)cccc3F)CC2)c1=O | -6 | -12
COc1ccc(-c2cc(C(F)(F)F)n3ncc(C(=O)Nc4cc(C)ccc4O)c3n2)cc1OC | -2 | 5
Cc1ccc(Cn2nc(C)c(NC(=O)C3CCCCC3C(=O)O)c2C)cc1 (stereo unspecified) | -3 | -1
COc1ccc(-c2c(C)oc3cc(O)ccc3c2=O)cc1 | 62* | -5
O=C1S/C(=C\c2cccs2)C(=O)N1c1ccc(Cl)cc1 | -1 | 1
COC(=O)C(C)NC(=O)N1CCC2(CC1)Nc1ccccc1-n1cccc12 (stereo unspecified) | 3 | 55*
CCSc1nsc2nc(=O)c(C=C3C=CC(=O)C(OC)=C3)c(N)n12 | -7 | 10
O=C(Nc1cccc(Cl)c1)c1cccc([N+](=O)[O-])c1 | -16 | 92*
N#Cc1cccc(NC(=O)CSc2nc3c(c(=O)[nH]2)CN(Cc2ccccc2)CC3)c1 | -6 | 54*
Cc1cccc(N=Cc2cc3c(cc2[N+](=O)[O-])OCO3)c1C | 0 | 89*
O=[N+]([O-])c1ccc(Sc2cccs2)c([N+](=O)[O-])c1 | . | 64*
O=c1cc(O)c2sc(Nc3ccc(F)cc3)nc2[nH]1 | 4 | 20
COc1ccc(C2=COC3(CCCN(C(=O)c4ccccc4)C3)C2)cc1 (stereo unspecified) | -4 | 65*
C[C@H](c1ccccc1)N1C[C@H](COCc2ccccc2)Oc2cc(N3CC[C@H](O)C3)ccc2S1(=O)=O | -4 | 72*
COCc1[nH]nc2c1C(c1cccs1)C(C#N)=C(N)O2 (stereo unspecified) | . | -6
COc1ccc(C2/C=C\CN(C(=O)C3CCCCC3)CC(=O)N2Cc2ccc(F)cc2)cc1 (stereo unspecified) | 2 | 29
CC(=O)Nc1cccc(N2CC(C(=O)Nc3ccc(C)cc3C)CC2=O)c1 (stereo unspecified) | 0 | 10
COc1ccc(/C=C2\N=C(c3ccccc3Cl)OC2=O)cc1 | -2 | 1
CCCC(C)C(=O)N1CC2CN(S(=O)(=O)c3ccccc3)CC(C1)O2 (stereo unspecified) | -5 | -5
C=C(O)c1ccc(-c2nnn(Cc3ccc(C)cc3)n2)cc1 | . | -1
O=C(C1CC1)N1CCc2sc(S(=O)(=O)N3CCN(c4ccccn4)CC3)cc2C1 | -6 | 17
O=C1CSC(c2ccccc2[N+](=O)[O-])N1c1ccc(Cl)cn1 (stereo unspecified) | -2 | 20
Clc1cc2c(c3ncccc13)OCN(CCCN1CCOCC1)C2 | -12 | 100*
Cc1oc(C2CCN(C(=O)CC(C)(C)C)CC2)nc1C(=O)N1CCCC1 | -1 | 16
SMILES | Pf apPOL inh | mHTT CaM bind
Cc1ccc(N2NC(=O)/C(=C\c3cccc([N+](=O)[O-])c3)C2=O)cc1C | 2 | 42
Cn1cc(CCC(=O)NC2CCCCCC2)c2ccccc21 | -14 | 3
Brc1csc(CN2CCc3nc(N4CCCC4)ncc3C2)c1 | 6 | 99*
O=C(Nc1ccccc1)C1CCN(c2ccc3ccccc3c2)C1=O (stereo unspecified) | -3 | 3
Cc1cnc2c(ccc3c(C)c(C)cnc32)c1C | . | 100*
COc1cc(/C=C(\C#N)c2[nH]nc(N)c2C#N)cc(OC)c1OC | -3 | -5
N#Cc1c(-c2cccs2)cc(-c2ccco2)[nH]c1=O | 72* | .
Cc1nc2c(C(=O)NCCN(C)C)c[nH]n2c(=O)c1Cc1ccccc1F | 3 | 18
CCCn1cnnc1C1CCCCN1C(=O)NCc1ccc(OC)cc1 (stereo unspecified) | 3 | 1
O=C1C(Nc2ccc(Br)cc2)=C(n2nnc3ccccc32)C(=O)c2ccccc21 | -4 | -3
CSc1ccc(C2Oc3ccccc3C3=C2C(c2cccs2)n2ncnc2N3)cc1 (stereo unspecified) | -5 | 38
